Compound activity: PubChem BioAssay, National Center for Advancing Translational Sciences (NCATS)
D2 PAM-1: Beta-Arrestin HTS for Positive Allosteric Modulators of the Human D2 Dopamine Receptor: Potentiators; potentiation, % (concentration not given with the values); 0.23% of 360,000 active; AID 624464, 2012; DiscoveRx D2 beta-arrestin cells, luminescence, 90 min; 100% = 57 uM dopamine signal; in the data active = potentiation above about 50%; inconclusive = mostly about 30% to 49%
Target sequence (P14416 whole entry, looked up): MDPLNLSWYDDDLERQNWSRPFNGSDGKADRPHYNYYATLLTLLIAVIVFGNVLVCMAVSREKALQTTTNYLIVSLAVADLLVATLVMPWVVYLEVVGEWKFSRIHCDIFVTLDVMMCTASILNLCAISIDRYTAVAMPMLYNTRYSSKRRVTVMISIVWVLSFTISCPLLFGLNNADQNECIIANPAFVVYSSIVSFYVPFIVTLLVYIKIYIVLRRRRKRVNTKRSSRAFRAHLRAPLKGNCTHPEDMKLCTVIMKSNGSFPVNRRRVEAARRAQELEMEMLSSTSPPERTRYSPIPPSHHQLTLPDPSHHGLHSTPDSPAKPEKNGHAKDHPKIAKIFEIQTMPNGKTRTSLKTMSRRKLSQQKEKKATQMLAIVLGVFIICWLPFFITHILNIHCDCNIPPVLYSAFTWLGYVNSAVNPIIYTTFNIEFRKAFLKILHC
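D2 cells co-treated with compound plus 50 nM dopamine (EC20) for 90 min at 37 deg C to detect potentiation. Beta-arrestin recruitment was read as enzyme-fragment luminescence after 1 h at ambient temperature. Full response was set by 57 uM dopamine.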
D2 ag-1: HTS Assay for Allosteric Agonists of the Human D2 Dopamine Receptor: Primary Screen for Agonists. HEK293 T-REx D2 cells, calcium flux agonist mode. activation, % at 2 µM. D(2) dopamine receptor (Homo sapiens), P14416. 0.53% of 340,000 active;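 active = activation over 3 SD above normal in the single-dose calcium agonist read, cut at about 30% in these data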; also: 0% is about no effect
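Agonism scored from kinetic calcium signal (1 read/sec, 180 s) following compound pin transfer, after a 10 s baseline. Cells: HEK293 Trex line expressing inducible D2 receptor coupled to calcium, dye-loaded after overnight culture at 30 C.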
D2 PAM-2: HTS Assay for Positive Allosteric Modulators of the Human D2 Dopamine Receptor: Primary Screen for Potentiators; HEK293 T-REx D2, calcium flux, EC20 dopamine potentiation; potentiation, % at 10 µM; 0.34% of 340,000 active; AID 485347, 2010;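 active = potentiation over 3 SD above the plate norm, cut at about 30% in these data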; also: 0% is about no effect
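Potentiation of an EC20 dopamine calcium response is measured in a force-coupled, tetracycline-inducible Hek293 Trex D2 line. Compound-only kinetic reads over 180 s flag agonists before dopamine addition.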
D2 antagonist: HTS Assay for Allosteric Antagonists of the Human D2 Dopamine Receptor: Primary Screen for Antagonists; D(2) dopamine receptor (Homo sapiens), P14416; HEK293 TREx D2 cells, calcium flux, dopamine EC80; inhibition, % at 10 µM; 2% of 340,000 active; in the data active = inhibition above about 30%; inactive = below that, where a call was filed; also: 0% is about no effect
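Cells plated overnight at 30 C with tetracycline; no-wash calcium dye, 30–90 min RT; 10 s baseline; compound pinned; 180 s read; EC80 dopamine added; another 180 s read.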
D2 ag-2: Beta-Arrestin HTS for Positive Allosteric Modulators of the Human D2 Dopamine Receptor: Agonists | DiscoveRx PathHunter D2 beta-arrestin, luminescence, 90 min; 100% = 57 uM dopamine signal | 0.084% of 360,000 active | D(2) dopamine receptor (Homo sapiens), P14416 | activation, % (concentration not given with the values); in the data active = activation above about 40%; inconclusive = between about 15% and that limit
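DiscoveRx PathHunter D2 beta-arrestin cells (2,100/well) attached overnight, then compound-stimulated 90 min at 37 C in HBSS/10 mM HEPES/0.1% Tween-20 buffer; beta-galactosidase complementation read by luminescence after 1 h at ambient temperature. Dopamine 57 uM final (EC100) as control.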
The depositor's hits bear a star; ? = inconclusive; nt = no result shown; ! = a repeat was not active. Most compounds without a hit are left out; they make up all but 2.4% or so of the library.

SMILES	D2 PAM-1	D2 ag-1	D2 PAM-2	D2 antagonist	D2 ag-2
O=C(CSc1nc2c(c(=O)[nH]1)CCCC2)Nc1cccc(O)c1	nt	nt	2.8	nt	nt
CC(=O)c1cccc(NC(=O)Cn2c(=O)oc3cc(S(=O)(=O)NCc4ccccc4)ccc32)c1	nt	-1.1	12.8	nt	nt
OCCN1CCN(CC/C=C2/c3ccccc3Sc3ccc(C(F)(F)F)cc32)CC1	-28.9	1.8	-22.4	82.9*	2.0
Cc1cccc(Cc2c(C)nc3nc(SCC(=O)O)nn3c2C)c1	-3.9	0.0	47.4*	-6.0	-4.4
CCCCNCCOCCOc1ccc(C)cc1[N+](=O)[O-]	-15.9	-1.4	-31.2	-0.9	-0.9
CCn1cc(CN2CCC(C(=O)Nc3cccc(-c4cccc(F)c4)c3)CC2)cn1	-36.1	1.9	-29.1	-4.8	-3.0
COc1cccc(NC(=O)CSc2nc3c(c(-c4ccco4)c2C#N)CCCC3)c1	4.5	-0.6	41.7*	14.4	3.5
CCOC(=O)c1c(NC(=O)Nc2ccc(Cl)cc2)sc(C)c1C	-37.0	-0.9	-15.5	35.8*	0.4
O=C(CCN1CCCCC1)c1ccc2c(c1)OCCO2	-19.8	2.2	6.0	-26.7	-3.8
CSc1ccccc1NC(=O)Nc1ccc(Cl)cc1	-7.9	1.2	-26.4	31.2*	0.7
COc1nc(OC)nc(N2CCC(C(=O)NCC3CCCCC3)CC2)n1	-4.2	-0.7	13.9	-5.1	-0.2
CCOc1ccc(NC(=O)c2sc3nc4c(c(-c5ccc(OC)cc5)c3c2N)C(=O)CC(C)(C)C4)cc1	nt	-1.0	7.2	nt	nt
CC(C)=C1C2CCC1C(C(=O)NCCc1ccccc1)C2C(=O)O (stereo not given)	-9.8	39.4*	-10.8	-37.7	0.6
COc1ccc(C(=O)c2c[nH]cc2-c2ccccc2)cc1	-7.1	-1.8	5.0	39.8*	-1.0
COc1ccccc1-n1nnnc1SCc1ccccc1	-17.3	-0.9	-6.1	11.6	5.1
Cc1ccc(NCC(=O)N/N=C/c2ccncc2)cc1	-2.0	-1.6	4.0	49.3*	-0.8
CCCn1c(O)c(CN2CCCCC2)c(C)c(C#N)c1=O	63.5*	14.3	-14.8	13.1	8.0
O=C1c2cccc3c(N4CCCCC4)ccc(c23)C(=O)N1c1ccccc1O	-8.4	35.7*	-4.6	7.7	-3.0
Nc1nnnn1/N=C/c1cccc(OCc2ccccc2Cl)c1	-19.6	-2.0	3.1	30.5*	-3.9
COc1ccccc1N1CCN(CC(O)COCCOc2ccc(Br)cc2)CC1 (stereo not given)	-33.1	9.5	-25.4	78.5*	-1.5
Cc1c(O)ccc(NC(=O)/C=C/c2ccccc2)c1C	1.3	0.1	-9.2	35.0*	1.4
COCCNc1ccc(-c2nc(-c3ccncc3)no2)cc1[N+](=O)[O-]	nt	-1.1	-6.0	nt	nt
CC(C)c1ccc(NC(=O)C2CC(=O)N=C(N)S2)cc1 (stereo not given)	108.9*	0.4	19.8	-3.1	?
O=[N+]([O-])c1cc2c(cc1CN1CCN(c3ccccc3F)CC1)OCO2	-2.3	6.1	-10.6	-0.2	-2.6
COc1ccc(C)cc1NC(=O)NC1CCCCCCC1	-31.7	0.1	-17.1	32.0*	-2.1
SMILES	D2 PAM-1	D2 ag-1	D2 PAM-2	D2 antagonist	D2 ag-2
COc1ccc(Cn2nnnc2C(C(C)C)N2CCN(c3ccccc3OC)CC2)cc1 (stereo not given)	-3.8	0.2	-9.2	53.0*	-1.2
Cc1ccc(C(=O)CN(C(=O)c2ccc(Cl)cc2)N2C(=O)CCC2=O)cc1	-48.7	-1.3	-21.3	30.5*	-5.2
S=c1[nH]nc(-c2ccc(Br)o2)n1Cc1ccccc1	-10.5	-0.8	34.7*	-12.7	1.5
O=c1c(Cc2ccc(F)cc2)c(O)ccn1CCc1ccccn1	-1.9	0.8	-7.0	40.9*	-4.4
CCOC(=O)C1=C(CNCCc2ccc(Cl)cc2)NC(=O)NC1c1ccc2c(c1)OCO2 (stereo not given)	22.2	-0.9	30.6*	4.0	-3.9
CCc1ccc(-c2cc(C)no2)cc1S(=O)(=O)Nc1ccc(Cl)cc1	nt	0.1	1.0	nt	nt
Cc1ccc(-c2cn(-c3cccc(Cl)c3)c(S(=O)(=O)CC(=O)Nc3ccccc3F)n2)cc1	nt	0.1	nt	nt	nt
Cc1cccc(NS(=O)(=O)c2ccc(Cl)c(C(=O)Nc3ccccc3C)c2)c1	nt	-1.1	-8.5	nt	nt
O=C(Nc1cccc(C(F)(F)F)c1)c1cc(S(=O)(=O)N2CCCC2)c[nH]1	nt	-0.8	14.0	nt	nt
COc1ccccc1N1CCN(C(=O)C2CCN(S(=O)(=O)c3cn(C)cn3)CC2)CC1	nt	0.8	0.4	nt	nt
CN1CCN(CCCNC(=O)c2cnn(-c3ccccc3)c2-n2cccc2)CC1	nt	nt	-1.9	nt	nt
CN1CCN(c2ccc(NC(=O)c3ccc(Br)o3)cc2)CC1	0.3	0.7	-4.1	9.4	-0.6
COc1ccc(OC)c(NC(=O)CSc2nncc(=O)n2N)c1	-9.3	0.8	-14.6	36.0*	-4.1
COc1cccc(NC(=O)CSc2nccn2-c2cccc(OC)c2)c1	-33.7	1.3	-16.5	-1.5	-3.1
Cc1cccc(N2CCN(CC(O)COc3ccccc3)CC2)c1 (stereo not given)	-16.8	nt	nt	nt	2.7
Cc1ccc(S(=O)(=O)/N=C2/C=C(C3C(=O)CC(C)(C)CC3=O)C(=O)c3ccccc32)cc1	110.1*	-0.4	0.5	5.8	10.5
CC(=O)Nc1ccc(C)cc1NC(C)=O	6.3	-0.6	-4.5	34.8*	-2.5
Cc1cc(C=C2C(=O)c3ccccc3C2=O)c(C)n1-c1ccc(Cl)cc1	-8.3	0.7	8.6	33.5*	-2.7
COc1ccc(NC(=O)C2CCC(CNS(=O)(=O)c3cccc4nsnc34)CC2)cc1OC (stereo not given)	nt	0.6	-2.4	nt	nt
COc1ccc(CNC(=O)C2CCN(S(=O)(=O)c3ccc(N4CCCC4=O)cc3)CC2)cc1	-0.5	nt	nt	nt	-2.2
Cc1cc(/C=N/O)c(C)n1-c1ccc(Br)cc1	-6.9	-1.4	-0.8	37.7*	-3.2
O=C(C[n+]1ccccc1)N/N=C/c1ccccc1Cl	-0.9	0.4	-19.8	35.9*	5.0
